# Measured values published in PubChem BioAssay AID1671202 (University of Kansas High Throughput Screening Laboratory, 2021).
# “And” between values parts separate entries of the source, which are not always exact repeats. Equal values may be shown once. The campaign covered roughly 190,000 compounds. About 6,900 (3.6%) were called active. No stated cut-off is given here; in the data, active means inhibition above about 50%; inactive means the rest. This excerpt belongs to a sample that is enriched for actives. Some structures have more than one record in an assay (separate samples or runs), and their calls can disagree.
# Molecular target: Huntingtin (Homo sapiens) (UniProt P42858)
# Sequence (P42858 whole entry, looked up, stated change not applied): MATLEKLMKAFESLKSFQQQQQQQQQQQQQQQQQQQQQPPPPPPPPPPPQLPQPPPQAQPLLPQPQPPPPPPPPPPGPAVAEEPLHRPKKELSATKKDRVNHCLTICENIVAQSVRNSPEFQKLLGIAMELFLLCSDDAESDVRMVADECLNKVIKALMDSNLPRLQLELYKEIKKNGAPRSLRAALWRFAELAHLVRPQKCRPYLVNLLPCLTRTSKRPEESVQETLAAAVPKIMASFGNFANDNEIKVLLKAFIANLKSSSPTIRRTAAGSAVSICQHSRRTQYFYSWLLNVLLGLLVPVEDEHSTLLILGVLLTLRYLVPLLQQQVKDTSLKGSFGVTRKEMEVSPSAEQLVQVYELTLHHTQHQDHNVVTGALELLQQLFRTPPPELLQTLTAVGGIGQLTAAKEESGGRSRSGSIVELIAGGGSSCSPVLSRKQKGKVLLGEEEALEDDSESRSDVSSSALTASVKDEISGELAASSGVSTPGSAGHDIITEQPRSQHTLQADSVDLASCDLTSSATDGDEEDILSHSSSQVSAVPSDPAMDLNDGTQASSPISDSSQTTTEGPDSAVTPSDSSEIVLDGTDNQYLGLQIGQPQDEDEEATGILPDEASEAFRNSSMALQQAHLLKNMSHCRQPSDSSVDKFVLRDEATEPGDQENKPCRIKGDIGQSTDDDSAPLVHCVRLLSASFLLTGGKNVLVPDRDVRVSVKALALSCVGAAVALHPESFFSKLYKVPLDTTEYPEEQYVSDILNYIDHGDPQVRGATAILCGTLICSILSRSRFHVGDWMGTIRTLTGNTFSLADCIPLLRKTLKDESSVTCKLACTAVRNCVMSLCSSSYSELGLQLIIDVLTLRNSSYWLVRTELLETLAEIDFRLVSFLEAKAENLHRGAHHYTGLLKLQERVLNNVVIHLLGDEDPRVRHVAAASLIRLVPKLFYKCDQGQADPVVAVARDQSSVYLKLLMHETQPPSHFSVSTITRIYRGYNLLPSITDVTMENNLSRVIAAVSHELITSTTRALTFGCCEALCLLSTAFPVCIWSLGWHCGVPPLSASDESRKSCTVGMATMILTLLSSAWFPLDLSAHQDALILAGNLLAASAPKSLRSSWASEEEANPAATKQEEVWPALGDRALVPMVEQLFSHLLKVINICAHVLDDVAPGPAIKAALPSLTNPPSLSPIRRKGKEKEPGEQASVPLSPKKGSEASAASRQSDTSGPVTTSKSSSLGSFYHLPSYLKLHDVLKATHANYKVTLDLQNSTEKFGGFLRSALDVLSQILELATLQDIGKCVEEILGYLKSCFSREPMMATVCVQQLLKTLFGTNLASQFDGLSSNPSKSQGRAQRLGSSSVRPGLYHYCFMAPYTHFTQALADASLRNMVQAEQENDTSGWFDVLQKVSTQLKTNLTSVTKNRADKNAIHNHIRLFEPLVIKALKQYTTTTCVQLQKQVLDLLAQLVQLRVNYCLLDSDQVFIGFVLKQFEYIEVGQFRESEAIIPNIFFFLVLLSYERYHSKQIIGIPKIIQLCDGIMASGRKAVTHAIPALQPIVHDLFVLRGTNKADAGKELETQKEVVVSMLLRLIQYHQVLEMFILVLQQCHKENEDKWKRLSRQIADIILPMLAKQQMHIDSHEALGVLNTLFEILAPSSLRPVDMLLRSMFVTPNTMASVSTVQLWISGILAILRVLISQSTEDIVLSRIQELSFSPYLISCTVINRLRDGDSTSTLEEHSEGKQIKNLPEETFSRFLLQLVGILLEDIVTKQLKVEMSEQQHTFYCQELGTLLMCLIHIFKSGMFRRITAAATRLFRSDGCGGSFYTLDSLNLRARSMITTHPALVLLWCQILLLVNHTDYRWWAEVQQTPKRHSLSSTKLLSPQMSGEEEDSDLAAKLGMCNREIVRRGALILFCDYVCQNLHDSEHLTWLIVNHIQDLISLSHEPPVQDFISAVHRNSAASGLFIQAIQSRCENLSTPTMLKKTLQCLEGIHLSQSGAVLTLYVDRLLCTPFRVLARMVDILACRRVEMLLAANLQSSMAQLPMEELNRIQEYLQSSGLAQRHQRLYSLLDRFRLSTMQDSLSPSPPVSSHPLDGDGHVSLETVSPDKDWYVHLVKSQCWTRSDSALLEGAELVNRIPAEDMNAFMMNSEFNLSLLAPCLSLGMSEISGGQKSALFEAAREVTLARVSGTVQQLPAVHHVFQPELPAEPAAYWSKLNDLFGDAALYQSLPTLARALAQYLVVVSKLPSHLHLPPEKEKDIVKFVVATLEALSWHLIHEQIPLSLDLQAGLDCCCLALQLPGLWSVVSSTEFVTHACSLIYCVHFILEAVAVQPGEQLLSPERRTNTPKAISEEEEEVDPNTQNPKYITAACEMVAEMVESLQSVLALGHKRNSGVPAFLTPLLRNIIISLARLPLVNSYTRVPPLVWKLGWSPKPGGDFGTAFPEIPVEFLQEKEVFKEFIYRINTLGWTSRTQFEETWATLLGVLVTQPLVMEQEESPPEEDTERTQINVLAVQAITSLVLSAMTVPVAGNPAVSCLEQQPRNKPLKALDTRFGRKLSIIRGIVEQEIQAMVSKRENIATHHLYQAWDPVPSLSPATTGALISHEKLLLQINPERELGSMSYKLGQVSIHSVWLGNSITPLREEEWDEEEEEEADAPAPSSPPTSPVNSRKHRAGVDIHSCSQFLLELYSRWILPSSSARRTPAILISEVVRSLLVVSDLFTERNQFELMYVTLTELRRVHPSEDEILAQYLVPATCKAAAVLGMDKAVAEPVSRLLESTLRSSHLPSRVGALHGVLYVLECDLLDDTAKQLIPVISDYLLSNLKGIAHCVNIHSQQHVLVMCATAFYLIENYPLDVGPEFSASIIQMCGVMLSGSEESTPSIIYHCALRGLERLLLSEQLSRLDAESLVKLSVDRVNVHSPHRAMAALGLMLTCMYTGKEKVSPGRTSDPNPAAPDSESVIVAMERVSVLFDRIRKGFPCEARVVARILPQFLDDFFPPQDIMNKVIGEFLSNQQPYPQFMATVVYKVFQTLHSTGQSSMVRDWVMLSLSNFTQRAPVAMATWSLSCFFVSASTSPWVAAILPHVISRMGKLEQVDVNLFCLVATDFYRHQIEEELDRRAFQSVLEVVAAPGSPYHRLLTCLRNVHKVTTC
# Experiment: mutant huntingtin-calmodulin interaction inhibitors – biochemical, AlphaScreen, primary screen (AID 1671202);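 further: 0% = both proteins with DMSO and 100% = one protein alone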
# Details: AlphaScreen His-mHTT/GST-CaM binding, luminescence; at 15 µM, stronger effect = higher value
row,Structure (SMILES),inhibition
1,Clc1ccccc1CN1CCc2nc(Nc3ccc4c(c3)OCO4)ncc2C1,87.4% (active)
2,CC(=O)c1cccc(N=Cc2cc([N+](=O)[O-])ccc2O)c1,6% (inactive)
3,Cc1ccc(NC(=O)CC2COc3ccc(Cl)cc3NC2=O)cc1Cl (stereo not given),92.5% (active)
4,O=C(Nc1cccc(Cl)c1)Nc1c2c(nn1-c1ccccc1)CSC2,15.8% (inactive)
5,CC(C)NC(=O)N1CCCC(c2cccc(C(=O)N3CCN(c4ccccc4)CC3)c2)C1 (stereo not given),51.8% (active)
6,O=C(CCc1ccccc1)NCc1cccnc1-c1ccccc1,-6.5% (inactive)
7,CCOc1ccc(S(=O)(=O)Nc2ccccc2F)c2cccnc12,4% (inactive)
8,O=C(O)C1CCCCC1C(=O)Nc1nnc(-c2cccs2)s1 (stereo not given),-1.3% (inactive)
9,Cc1cccc(-c2cc(C3CCN(S(=O)(=O)c4ccc(C#N)cc4)CC3)[nH]n2)c1,9.71% (inactive)
10,COc1cc(C(=O)N2CCCC2)c([N+](=O)[O-])cc1OC,-4.1% (inactive)
11,CCn1c(=NC(=O)c2ccc(S(=O)(=O)N(C)C)cc2)sc2cc(F)ccc21,3% (inactive)
12,COc1ccccc1CC(=O)N1CCc2c(nc3cc(-c4ccccc4Cl)[nH]n3c2=O)C1,53% (active)
13,CCNC(=O)N(C)CC(=O)N1N=C(c2ccccc2F)CC1c1ccc(C)cc1 (stereo not given),24.6% (inactive)
14,O=C(CSCc1ccccc1Cl)NC1CCCCC1,-5.4% (inactive)
15,Cc1nn(C)c(C)c1Nc1ccc(N2C(=O)CCCC2=O)cc1[N+](=O)[O-],1% (inactive)
16,C=CCOc1ccc(/C=C2\SC(=O)N(c3ccccc3)C2=O)cc1OC,3% (inactive)
17,O=C(C[C@H]1C(=O)N(c2ccc(F)c(F)c2)C[C@@H]1Cc1ccccc1)Nc1ccccc1,52.3% (active)
18,Cc1ccsc1C1C(C#N)=C(N)N(c2ccc(Br)cc2)C2=C1C(=O)CCC2 (stereo not given),22% (inactive)
19,COc1ccc(C2=NN3C(C2)c2cc(OC)ccc2OC3(C)C)cc1 (stereo not given),64% (active)
20,O=C(NCc1ccc(F)cc1)c1ccc2c(c1)NC(=O)C(N1CCCCC1)S2 (stereo not given),-10% (inactive)
21,O=C(NC1CC2CC1N(C(=O)c1cccc(C(F)(F)F)c1)C2)c1cccs1 (stereo not given),0.72% (inactive)
22,C=CCN(C(C)=O)c1nc(C)c(Cl)c(OC)n1,-2% (inactive)
23,CN1CCN(c2nc3c(c(=O)[nH]c(=O)n3C)n2CC(=O)c2ccc(Cl)cc2)CC1,-4% (inactive)

row,Structure (SMILES),inhibition
1,c1ccc2[nH]c(-c3nc4ccccc4[nH]3)nc2c1,7.27% (inactive)
2,O=C1OC(c2cccc(Br)c2)=N/C1=C\c1ccc(I)cc1,5% (inactive)
3,O=[N+]([O-])c1ccc(CN2CC(N3CCC(c4ccccc4)CC3)CS2(=O)=O)cc1 (stereo not given),50.1% (active)
4,COc1ccc(NC(=O)N2CCCC2c2nc(-c3ccccc3C)no2)cc1 (stereo not given),7.96% (inactive)
5,COc1ccc(N=Cc2cc(Cl)cc(Cl)c2O)cc1OC,4% (inactive)
6,Cc1ccc(C2NC(=O)c3c(sc4c3CCCC4)N2)cc1 (stereo not given),5% (inactive)
7,CCOc1ccc(C(=O)Nc2ccccc2I)cc1[N+](=O)[O-],4.6% (inactive)
8,Fc1ccc(CSc2nnnn2-c2ccc3c(c2)OCO3)cc1,-29% (inactive)
9,CC1=C(C(=O)Nc2ccc(C)cc2C)C(c2ccccc2[N+](=O)[O-])n2ncnc2N1 (stereo not given),25% (inactive)
10,COc1cc(/C=C(\C#N)c2nc3ccc(C)cc3[nH]2)c(Br)cc1O,47.5% (inactive) and 79% (active)
11,COc1ccc(NC(=O)CN2C(=O)C(c3ccccc3)=NC23CCCCCC3)cc1OC,-0.13% (inactive)
12,O=C1OC(/C=C/c2cccc(Cl)c2Cl)=NC/1=C\c1cccc([N+](=O)[O-])c1,1% (inactive)
13,O=C(Cc1cccnc1)N1CCCC(c2nc(-c3ccccc3)n[nH]2)C1 (stereo not given),-0.1% (inactive)
14,COc1ccc(CCNC(=O)N2CC(c3nc(-c4ccccn4)no3)C2)cc1,-18.5% (inactive)
15,CC1(C)CC(=O)C(C(=N)CC2CC(=O)NC(=O)C2)=C(O)C1,3% (inactive)
16,NC(N)=Nc1nc(-c2ccccc2)c2cc(Cl)ccc2n1,100% (active)
17,O=C(NCC1(c2ccccc2)CCOCC1)C(=O)Nc1cccnc1,-3.4% (inactive)
18,CCC(C)NC(=O)c1cn(CC(C)C)c(=O)c2c1c1ccccc1n2C (stereo not given),-2% (inactive)
19,COc1ccc(C2=N/C(=C\c3ccc(Cl)cc3)C(=O)O2)cc1OC,-4% (inactive)
20,Cc1cc(OCC(=O)N2N=C(C(F)(F)F)CC2(O)C(C)(C)C)ccc1Cl (stereo not given),100% (active)
21,Cc1cc(C(=O)N2CC(C(=O)Nc3cccc(NS(C)(=O)=O)c3)C2)no1,-19.8% (inactive)
22,CSc1ccc(Oc2cccc3c2S(=O)(=O)N([C@H](C)c2ccccc2)C[C@@H](COCc2ccccc2)O3)cc1C,-4.7% (inactive)
